PMP22 txn – modulators of PMP22 gene transcription in S16 Schwann cells. S16 Pmp22-F2sN Schwann cells, FLuc/NLuc coincidence luminescence, 24 h. Potency, µM (highest dose often 57.5 µM), for inactives: at the top dose activity change, negative = inhibition, most hits filed as inhibitors. 43,000 tested, 2% active; active = clear falling dose curves in both reporters; inconclusive = both reporters move, but less clearly or upward; inactive = either reporter flat; the % is the NLuc reporter signal
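Reporter cells (S16 Pmp22-F2sN, 500–1,000 per well) exposed to compounds for 24 h, 37C, 5% CO2; lysis with FLuc read after 10 min, then Stop&Glo and NLuc read after 10 min.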
p53null 32C kill – p53 null cell cytotoxicity, permissive temperature | Potency, µM (titrated, usually from 46.1 µM), for the others: top-dose activity change, negative = cytotoxicity, actives largely listed as cytotoxic | H1299-neo p53 null cells, ATP luminescence, 24 h, 32C | 55,000 tested, 0.62% active | AID 903;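 note: 0% = DMSO only and -100% = full killing by 100 µM tamoxifen; nearly all actives have a fitted effect of over 55% in size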
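We seeded p53-null H1299-neo cells, incubated them overnight at 37C, and added compounds across a range up to 46 uM. After 24 hours at 32C, ATP reagent was applied for 20 min at room temperature and luminescence recorded.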
mTORC1 inh – inhibitors of mTORC1 signaling in Tsc2-/- p53-/- MEF cells. Tsc2-/- p53-/- MEF, phospho-rpS6 immunofluorescence/PI, 24 h. Potency, µM (top dose mostly 38.3 µM), for the others: top-dose activity change, negative = inhibition, usual class: inhibitors. 44,000 tested, 0.78% active;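 note: plate controls were DMSO for no effect and rapamycin for full effect; nearly all actives have a fitted effect of over 50% in size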
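Read-out: phospho-S6 Alexa-488 intensity over PI intensity per well, scored as % active cells using thresholds from rapamycin (7.5 nM) and DMSO controls. Tsc2-/-, p53-/- MEFs exposed to compound for 24 h; PI cell count recorded as viability.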
S16 F2sN tox – S16 Schwann cell cytotoxicity; S16 Pmp22-F2sN Schwann cells viability, CellTiter-Glo, 24 h; Potency, µM (highest dose often 57.5 µM), inactives show at the highest dose activity change, negative = cytotoxicity, most hits filed as cytotoxic; 43,000 tested, 0.48% active; AID 1508642; note: nearly all actives have a fitted effect of over 65% in size
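Used to flag compounds lowering reporter output through toxicity, this quantitative HTS measures ATP-based CellTiter-Glo luminescence in S16 Pmp22-F2sN Schwann cells after 24 h compound exposure at 37C.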
p53null 39C tox – p53 null cell cytotoxicity, nonpermissive temperature. H1299 p53-null (neo) cells, 39C, ATPlite viability, 24 h. Potency, µM (top dose mostly 46.1 µM), for the others: top-dose activity, negative = cell killing, usual class: cytotoxic. 55,000 tested, 0.97% active;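 note: 0% = DMSO only and -100% = full killing by 100 µM tamoxifen; nearly all actives have a fitted effect of over 50% in size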
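Following overnight plating at 37C (600 cells/well), H1299-neo or H1299-p53A138V cells are dosed up to 46 uM. Incubation lasts 24 hr at 39C before ATP detection.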
SKOV3 invasion – ovarian cancer metastasis inhibition, 3D TME model; 46,000 tested, 0.1% active; SKOV3ip1-GFP adhesion/invasion on 3D omental model, fluorescence; AID 1963576; Potency, µM (top dose mostly 45.8 µM), inactives show top-dose activity change, negative = inhibition, actives largely listed as inhibitors;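 note: plate controls were DMSO wells for no effect and tomatine positive control wells for full effect; nearly all actives have a fitted effect of over 65% in size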
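A 3D layer of primary human omental fibroblasts, mesothelial cells, fibronectin and collagen I, grown 48 hr, received SKOV3ip1-GFP cells in serum-free medium plus compounds at 0.36-46 umol/L. After 2 hr RT and 16 hr 37 C, fixed adherent GFP cells were counted; normalized to DMSO and tomatine.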
An asterisk follows results filed as active; i = inactive; ? = inconclusive; nt = no result given; [ ] = remark or other dose. Only some compounds are listed: those with a hit (about 3.1% of all), similar ones and a draw of the others. Unless noted, calls come from the whole dose curve; as a rule, active = well fitted curve in the direction sought with a large enough effect; inconclusive = small, poorly fitted or top-dose-only effect, or another doubt; inactive = no such curve, though single readings can be large; an effect the other way counts as inactive or inconclusive. Unless noted, % is set by controls: 0 for no effect and ±100 for the full control effect; potency is the fitted concentration of half-maximal effect.

SMILES | PMP22 txn | p53null 32C kill | mTORC1 inh | S16 F2sN tox | p53null 39C tox | SKOV3 invasion
COc1ncc(-c2ccc3nccc(-c4ccnnc4)c3c2)cc1NS(=O)(=O)c1ccc(F)cc1F | nt | nt | nt | nt | nt | 4.4%
COc1cc2c(Nc3ccc(Cl)c(Cl)c3F)ncnc2cc1OCC1C[C@@H]2CN(C)C[C@H]2C1 | nt | nt | nt | nt | nt | -26.0%
Cc1ccc(C)c(N2CCN(C(=O)c3ccc(Nc4nc5ccccc5n5nnnc45)cc3)CC2)c1 | -36.7% | -5.1% | ? | -27.7% | -7.2% | 12.7%
Cc1ccc(-n2ncc3c(N4CCCCCC4)ncnc32)cc1C | 6.4% | 10µM* | 13.2% | 18.5% | -11.4% | -20.1%
COC(=O)C1=CO[C@@H](O)[C@@H]2C(CO)=CC[C@@H]12 | nt | nt | nt | nt | nt | -5.6%
COc1ccc(C)cc1NC(=O)C(Cc1ccccc1)NS(=O)(=O)c1ccc(Br)s1 (stereo unspecified) | ? | -4.2% | 6.56µM* | 1.5% | ? | ?
COc1ccccc1Nc1c2c(nc3ccc(NC(=O)c4cccc(OC)c4OC)cc13)CCCC2 | ? | -22.1% | 16.5µM* | ? | 14.3% | ?
O=C(NCCc1csc(-c2ccc(F)cc2)n1)c1cccc(F)c1 | ? | -15.0% | -0.8% | 24.9% | -13.5% | -3.9%
CCOCc1cc(CN2CCN(c3ccccc3OC)CC2)c(O)c2ncccc12 | ? | 1.0% | ? | 3.16µM* | 1.26µM* | i
C[C@H](NC(=O)C(C#N)=Cc1cccc(Br)n1)c1ccccc1 | nt | nt | nt | nt | nt | -24.0%
Cc1cc(C(=O)NOCCO)c(Nc2ccc(I)cc2F)n(C)c1=O | nt | nt | nt | nt | nt | 0.6%
Cc1ccc(Cl)cc1NC(=O)C1CCN(c2nnc(C)c3c(C)n(-c4ccccc4)nc23)CC1 | ? | ? | 0.4% | 1.5% | 12.6µM* | i
CCC(=O)NC[C@H](Cc1ccc(OCCc2nc(-c3ccccc3)oc2C)cc1)NC(C)=CC(=O)c1ccc(C(F)(F)F)cc1 | nt | nt | nt | nt | nt | -14.4%
N#CC1(c2cccc(C(=O)Nc3cc(Oc4ccc5nc(NC(=O)C6CC6)sc5n4)ccc3F)c2Cl)CC1 | nt | nt | nt | nt | nt | 16.4%
CCCN1CCN(c2ncnc3sc(C(=O)Nc4ccc(OC(F)(F)F)cc4)c(C)c23)CC1 | ? | 9.4% | 16.5µM* | ? | -17.3% | -28.1%
COCCCn1c(=N)c(C(=O)NCC2CCCO2)cc2c(=O)n3cccc(C)c3nc21 (stereo unspecified) | nt | 6.2% | nt | nt | nt | nt
Cc1ccccc1Nc1nn2c(=O)c3ccc(C(=O)NCc4ccccc4)cc3nc2s1 | ? | -15.2% | 3.7% | -6.8% | 23.2% | i
CS(=O)(=O)c1ncc(Cl)c(C(=O)N2CCN(c3cccc(Cl)c3)CC2)n1 | ? | 14.1µM* | 0.465µM* | 3.16µM* | -95.3% | ?
Cc1cc(C)cc(NC(=O)CN(C)S(=O)(=O)c2ccc3[nH]c4c(c3c2)CCCC4)c1 | ? | 5.9% | 0.2% | -6.3% | -19.8% | -0.1%
O=C(NCC1CCN(Cc2cccc(Cl)c2)CC1)Nc1ccc(F)c(Cl)c1 | -33.1% | 4.5% | 18.5µM* | ? | ? | 20µM*
Cc1ccc(CN2C(=O)C(O)(CC(=O)c3ccc(C)cc3)c3ccccc32)cc1 (stereo unspecified) | 7.61µM* | 8.6% | 9.27µM* | ? | 20.3% | i
O=C(NCCCc1nc2ccccc2n1Cc1ccc(Cl)cc1Cl)c1ccco1 | nt | 0.9% | -1.8% | nt | -0.1% | i
CCCOc1ccc(C(=O)Nc2ccc(NC(=O)c3ccccc3)c(Br)c2)cc1 | ? | -13.2% | 18.5µM* | ? | -10.1% | i
C[C@H](CCC(=O)O)[C@H]1CC[C@H]2[C@@H]3[C@H](O)C[C@@H]4C[C@H](O)CC[C@]4(C)[C@@H]3CC[C@]12C | nt | nt | nt | nt | nt | 3.2%
CC(=O)c1cccc(Nc2nc(-c3cccc(C)c3)nc3ccccc23)c1 | ? | ? | ? | ? | 11.2µM* | ?
SMILES | PMP22 txn | p53null 32C kill | mTORC1 inh | S16 F2sN tox | p53null 39C tox | SKOV3 invasion
CC1CCN(C(=O)c2ccc(NC(=O)c3nsc4ccccc34)cc2)CC1 | -4.4% | ? | 0.3% | 3.1% | ? | -9.1%
CNC(=O)c1cc(COc2nnc(Nc3ccc(Cl)cc3)c3ccoc23)ccn1 | nt | nt | nt | nt | nt | -9.6%
O=C(CO)N1CCC(c2[nH]nc(-c3ccc(Cl)cc3)c2-c2ccncn2)CC1 | nt | nt | nt | nt | nt | -14.7%
COc1ccc(Nc2nc(Nc3ccc(OC)cc3OC)nc(N3CCOCC3)n2)c(OC)c1 | -14.4% | -0.2% | 1.47µM* | -27.1% | 3.8% | i
CN(C)c1ccc(C(=O)Nc2sc(Nc3ccccc3)nc2C(N)=O)cc1 | -16.9% | ? | 4.65µM* | -1.1% | ? | 21.9%
CC(C)c1ccc(C2=CC(c3cccc(Cl)c3)n3c(nc4ccccc43)N2)cc1 (stereo unspecified) | ? | 22.4µM* | -4.5% | -19.3% | ? | -9.6%
CC(C)CC(=O)Nc1n[nH]c2c1CN(C(=O)C1CCN(C)CC1)C2(C)C | nt | nt | nt | nt | nt | -0.9%
Cc1nn(Cc2ccc(Cl)cc2Cl)c(C)c1NC(=O)CCl | nt | 5.1% | nt | nt | 12.6µM* | nt
COc1ccc(/C=C/C(=O)Nc2ccc3nc(N4CCCCC4)cc(C)c3c2)cc1OC | ? | -7.0% | ? | ? | -2.7% | ?
CCOc1ccc(C2=C(C(=O)CC)Sc3nncn3N2C(=O)CC)cc1 | ? | 12.6µM* | ? | ? | ? | -19.2%
COc1ccc(CSc2nc3ccncc3n2Cc2nc(-c3ccc(OC)c(OC)c3)oc2C)cc1 | -61.9% | 12.6µM* | -4.7% | -21.0% | ? | 2.7%
FC(F)(F)c1ccc(Nc2nc3ccc(Oc4ccnc(-c5ncc(C(F)(F)F)[nH]5)c4)cc3[nH]2)cc1 | nt | nt | nt | nt | nt | 17.7%

Source: PubChem BioAssay (National Center for Advancing Translational Sciences (NCATS))
